Data taken from PubChem BioAssay AID588342 (National Center for Advancing Translational Sciences (NCATS), 2011).
The whole screen tested about 360,000 compounds, of which about 25,000 (6.9%) were called active. A call without a number means that no potency is given here. Inconclusive results (about 9%) are left out. This excerpt belongs to a sample that is enriched for actives. A number with no mark means an inactive call. Calls follow the shape of the dose curve; as a rule, active = well fitted inhibition curve with a large enough effect; inconclusive = small, poorly fitted or top-dose-only effect; inactive = flat fitted curve, though single readings scatter.

The compounds below were run against Luciferin 4-monooxygenase (Photinus pyralis) (UniProt P08659) (assay: qHTS profiling assay for firefly luciferase inhibitor/activator using purifed enzyme and Km concentrations of substrates (counterscreen for miR-21 project)). Settings: purified FLuc, luminescence inhibition; series mostly up to 57.5 µM.
Chain of Luciferin 4-monooxygenase (Photinus pyralis) (P08659 whole entry, looked up): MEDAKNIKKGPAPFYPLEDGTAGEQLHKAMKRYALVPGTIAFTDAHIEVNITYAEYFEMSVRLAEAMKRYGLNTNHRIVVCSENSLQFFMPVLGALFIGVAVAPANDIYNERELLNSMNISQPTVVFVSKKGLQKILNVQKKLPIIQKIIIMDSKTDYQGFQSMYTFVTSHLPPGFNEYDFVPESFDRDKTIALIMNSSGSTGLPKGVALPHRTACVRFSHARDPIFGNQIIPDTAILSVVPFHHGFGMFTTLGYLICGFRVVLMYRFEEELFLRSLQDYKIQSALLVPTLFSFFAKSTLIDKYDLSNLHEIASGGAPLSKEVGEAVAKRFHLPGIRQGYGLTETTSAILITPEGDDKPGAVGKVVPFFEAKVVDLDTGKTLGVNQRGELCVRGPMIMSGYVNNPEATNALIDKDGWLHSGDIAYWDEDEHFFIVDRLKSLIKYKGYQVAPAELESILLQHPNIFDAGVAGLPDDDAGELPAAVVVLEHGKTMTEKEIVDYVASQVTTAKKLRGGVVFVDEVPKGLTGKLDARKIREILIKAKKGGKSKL
From the text: MLPCN Grant: 1 R21 NS059478-01 (miR-21 grant) Assay Provider: NCGC NCGC Assay Overview: Firefly (Photinus pyralis) luciferase is one of the most commonly used transcriptional reporters for a number of reasons. It is considered one of the more dynamically responsive reporters -that is, responsive to changes in reporter transcription - as it requires no post-translational modifications and is enzymatically active directly after protein synthesis (Wood, 1998). Additionally, the half-life of the luciferase protein is short relative to other reporter-gene products (Wood, 1995). Whereas reporters with long half-lives potentially allow for increased signal due to accumulation of reporter-gene product, once accumulated in the cell, dynamic changes in reporter-gene expression may be difficult to detect(Fan and Wood, 2007; Almond et al., 2004). It has been shown that wild-type P. pyralis luciferase has a half-life of approximately […] hours in mammalian cells (Thompson et al., 1991). Firefly luciferase reporter-gene assays are also generally considered one of the most sensitive assay types (Wood, 1995; Wood, 1998). Although light produced in a bioluminescence reaction is of lower intensity than that produced during fluorescence emission, this is offset by little to no background light inherent to luminescent assays. Thus the luciferase reporter can be expressed at much lower levels than fluorescent proteins while still providing robust signal. # However, it was initially observed, in 1991, by Thompson et al., that compounds that resemble the substrates of firefly luciferase (FLuc) can act as competitive inhibitors of the enzyme, and that these compounds, upon interaction with luciferase in the cell, can actually stabilize the protein and increase its half-life. Accumulated intracellular FLuc protein can be measured as an increase in luminescence signal, upon addition of detection reagents (which contain high concentrations of FLuc substrates) commonly used in high-throughput screening. In cell-based reporter gene assays that use FLuc as the reporter gene to quantitate the potential influence of a given compound against the target biology, this apparent increase in luminescence can mistakenly be interpreted as identification of a compound that is active against the target of interest. This is the case for the miR-21 FLuc reporter gene assay used to identify inhibitors of the miR-21 pathway (PubChem AID 2289) - compounds of interest will inhibit miR-21 biogenesis/expression or activity, and are identified by causing an increase in luminescence, due to increased FLuc translation. However, FLuc inhibitory compounds that stabilize the FLuc protein will give an identical read-out, making it difficult to distinguish compounds that are active against the target from those active against FLuc. Previous profiling work to determine the prevalence of compounds that affect FLuc enzymatic activity (PubChem AID 411) identified that ~3% of the MLSMR library (then at ~72K) inhibited FLuc. […] Since the MLSMR had grown to ~350K compounds, and since it was expected that a significant percentage of compounds found active in the miR-21 FLuc assay would be FLuc inhibitors, the library was screened for activity against FLuc using a biochemical assay of purified FLuc and KM concentrations of FLuc substrates (D-luciferin and ATP).
NCGC Assay Protocol Summary: Reagents: 50mM Tris acetate, pH 7.5; 10mM Mg acetate; 10uM D-luciferin (Sigma #L9504); 10uM ATP; 0.01% Tween-20; 0.05% BSA; 10nM P. pyralis luciferase (Sigma #L9506) Control compounds used were two known firefly luciferase inhibitors (compounds (2) and (5) in Auld et al., 2010), and DMSO. […]
Also: nearly all actives have a fitted effect of over 55% in size.

Row | SMILES | Potency | activity change, negative = inhibition
1 | Cc1cccc(C(=O)N2c3nc(-c4ccco4)nn3C3(CCCCC3)[C@@H]3CCCC[C@@H]32)c1 | inactive | –
2 | COc1cccc(CSc2nc3nc(C)cc(C)n3n2)c1 | inactive | –
3 | Cc1ccc(O)c(NC(=O)c2cc(-c3ccc(F)cc3)no2)c1 | inactive | –
4 | Cc1csc(NC(=O)CSc2nnc(-c3cccnc3)o2)n1 | inactive | –
5 | COC(=O)[C@@H]1C[C@H]2CC[C@H](O)C[C@H]2N1Cc1ccc(N2CCN(C)CC2)cc1 | inactive | –
6 | O=C(CSc1nc2ccccc2[nH]1)c1cccs1 | 6.75 µM (active) | –
7 | COc1ccc2c(c1OC)C(=O)OC2Nc1nc(-c2ccccc2)cs1 (stereo not drawn) | inactive | –
8 | O=C(Nc1ccc(S(=O)(=O)N2CCCC2)cc1Cl)C1=COCCO1 | inactive | –
9 | CCOC(=O)C1=C(c2ccccc2)NC(=S)NC1c1ccc(Cl)cc1 (stereo not drawn) | inactive | –
10 | O=[N+]([O-])c1ccc(S(=O)(=O)Nc2cccc(-c3ccc(N4CCCC4)nn3)c2)cc1 | 12 µM (active) | –
11 | Cc1ccccc1NC(=O)C1CCN(C(=O)NC2CCCCC2)CC1 | inactive | –
12 | CCc1noc(C)c1C(=O)Nc1nc(-c2ccccc2)cs1 | 19 µM (active) | –
13 | Cc1ccccc1Nc1nnc(SCC(=O)c2cc3ccccc3o2)s1 | inactive | –
14 | O=C(CSc1cn(CC(=O)N2CCOCC2)c2ccccc12)Nc1ccccc1 | inactive | –
15 | CCn1c2ccc(F)cc2c2nnc(SCCN3CCOCC3)nc21 | inactive | –
16 | O=C(Nc1ccccc1)c1cc2ccccc2[nH]1 | 9.53 µM (active) | –
17 | C=CCNC(=O)c1ccc(C)c(Br)c1 | inactive | –
18 | CCN(CC)S(=O)(=O)c1ccc2c(c1)N(CC(=O)NCC(C)c1ccccc1)C(=O)CO2 (stereo not drawn) | inactive | –
19 | O=C(COc1ccccc1)Nc1nonc1NC(=O)COc1ccccc1 | 7.57 µM (active) | –
20 | O=C(Cn1cnc([N+](=O)[O-])n1)NCCc1ccccc1 | inactive | –
21 | O=C(NCc1ccco1)c1sc2cccc(F)c2c1Cl | inactive | –
22 | CCCCn1c(N)c(N(CC)C(=O)c2ccc(N(C)S(=O)(=O)c3ccc(C)cc3)cc2)c(=O)[nH]c1=O | inactive | –
23 | COc1ccc2oc(=O)c(C(=O)N3CCN(c4ccccc4F)CC3)cc2c1 | inactive | –
24 | CCc1c(C)sc(NC(=O)c2cccs2)c1C(N)=O | 6.75 µM (active) | –
25 | CCOC(=O)c1cc2c(=O)n3ccccc3nc2n(Cc2ccco2)c1=NC(=O)c1ccc(F)cc1 | inactive | –
26 | COc1ccccc1C(=O)NCCC(=O)NC1=NCCS1 | inactive | –
27 | CCCn1c(CCNc2nc(-c3ccc(OC)cc3)cs2)nc2ccccc21 | inactive | –

Row | SMILES | Potency | activity change, negative = inhibition
28 | CC(C)NC(=O)C1CCC(Cn2c(=O)c3sccc3n(Cc3ccc(F)cc3)c2=O)CC1 (stereo not drawn) | inactive | –
29 | C(=N\Nc1ccc2ccccc2n1)/c1ccc2c(c1)OCO2 | 0.19 µM (active) | –
30 | CCOc1ccc(S(=O)(=O)c2cn(Cc3ccc(OC)cc3)c3ccc(F)cc3c2=O)cc1 | inactive | –
31 | CCN(CC)c1ccc(C(=O)OCC(=O)c2ccco2)cc1 | 15.1 µM (active) | –
32 | COC(=O)c1ccc(NC(=S)Nc2cccc(C)n2)cc1 | inactive | –
33 | CCOCCCNC(=O)c1ccc2nc(CCc3ccccc3)oc2c1 | inactive | –
34 | O=C(Cc1cccs1)Nc1nnc(C2CC2)s1 | inactive | –
35 | CCN(C(=O)CSc1nnc2ccccn12)C1CCS(=O)(=O)C1 (stereo not drawn) | inactive | –
36 | CCCn1c(=O)c(-c2ccccc2)c(O)c2ccccc21 | inactive | –
37 | Cc1sc(C2C(C#N)=C(N)N(c3cccc(Cl)c3)C3=C2C(=O)CCC3)cc1CN1CCOCC1 (stereo not drawn) | inactive | –
38 | Cc1nc2ccccc2c(=O)n1NC(=O)c1ccccc1 | inactive | –
39 | O=C1N/C(=C/c2cccs2)C(=O)N1Cc1ccc(F)cc1 | inactive | –
40 | COc1ccc(NC(=O)N2CCCn3nc(C)cc32)cc1OC | inactive | –
41 | O=S(=O)(Nc1ccc2nc(N3CCOCC3)sc2c1)c1ccccc1 | 21.3 µM (active) | –
42 | CC1CCN(S(=O)(=O)c2ccc3c(c2)N(CC(=O)NCCc2ccccc2)C(=O)CO3)CC1 | inactive | –
43 | Nc1ccc(-c2nnc(-c3ccccc3)o2)cc1 | 19 µM (active) | –
44 | CCOC(=O)c1c(C)[nH]c(CCC(=O)NCCCN2CCN(c3cc(C)ccc3C)CC2)c1C | inactive | –
45 | Cc1oc2c(c1C(=O)Nc1ccc(F)c(F)c1)C1=NCCN1C=N2 | inactive | –
46 | Cc1ccc(OCC(=O)Nc2ccc(-c3nc4ncccc4o3)cc2)cc1 | – | -2.22% [at 2.3 µM]
47 | CCOC(=O)c1ccccc1NC(=O)COC(=O)C(Cc1c[nH]c2ccccc12)NC(C)=O (stereo not drawn) | inactive | –
48 | COc1ccccc1N1CCN(C(=O)CSc2ncnc3c2cnn3-c2ccc(C)c(C)c2)CC1 | 8.49 µM (active) | –
49 | COc1ccccc1NC(=O)C1=C(C)NC(=O)NC1c1ccc(C)s1 (stereo not drawn) | inactive | –
50 | O=C(Cn1cc(C(=O)c2cccs2)c2ccccc21)NCc1cccs1 | 19 µM (active) | –
51 | Cc1cc(NS(=O)(=O)c2ccc(NC(=O)c3ccccc3C)cc2)nc(C)n1 | inactive | –
52 | COc1ccccc1C1=CC(=O)C[C@H](c2ccc(F)cc2)C1 | inactive | –
53 | COc1ccc(C/C(C)=N/NC(=O)c2ccncc2)cc1 | inactive | –
